Out of some 1,300 compounds screened, about 380 (29%) were called active. Roughly 37% stayed inconclusive and do not appear here. Calls follow the shape of the dose curve; as a rule, active = well fitted inhibition curve with a large enough effect; inconclusive = small, poorly fitted or top-dose-only effect; inactive = flat fitted curve, though single readings scatter. The list shows a part of the results.

Drawing on PubChem BioAssay AID602292 (National Center for Advancing Translational Sciences (NCATS), 2012), this text covers Potency for 48 compounds.
Potency is read from the fitted curve at half-maximal effect.

Sequence of Thyrotropin receptor (Homo sapiens) (P16473 whole entry, looked up): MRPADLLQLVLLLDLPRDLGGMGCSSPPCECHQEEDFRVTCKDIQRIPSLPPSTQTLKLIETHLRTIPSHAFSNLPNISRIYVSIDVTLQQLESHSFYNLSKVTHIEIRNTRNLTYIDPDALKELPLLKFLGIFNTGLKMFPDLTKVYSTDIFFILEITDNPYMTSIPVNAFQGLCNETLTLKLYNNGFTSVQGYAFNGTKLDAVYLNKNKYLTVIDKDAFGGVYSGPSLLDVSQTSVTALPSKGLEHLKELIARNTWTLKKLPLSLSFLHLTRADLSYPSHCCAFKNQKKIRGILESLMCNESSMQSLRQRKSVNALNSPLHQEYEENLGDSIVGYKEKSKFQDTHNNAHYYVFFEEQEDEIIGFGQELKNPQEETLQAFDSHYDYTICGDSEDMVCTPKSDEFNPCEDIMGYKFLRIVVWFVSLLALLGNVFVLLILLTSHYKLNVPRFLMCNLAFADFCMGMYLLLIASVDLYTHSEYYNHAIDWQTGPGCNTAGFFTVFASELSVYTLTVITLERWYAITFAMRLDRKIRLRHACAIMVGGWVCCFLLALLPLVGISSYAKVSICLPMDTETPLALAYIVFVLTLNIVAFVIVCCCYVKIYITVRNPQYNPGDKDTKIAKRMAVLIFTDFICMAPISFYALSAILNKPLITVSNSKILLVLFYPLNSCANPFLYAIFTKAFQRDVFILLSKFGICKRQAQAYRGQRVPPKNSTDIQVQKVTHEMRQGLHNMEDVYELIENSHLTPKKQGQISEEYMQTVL

The test addresses Thyrotropin receptor (Homo sapiens) (UniProt P16473). Nature of the test: qHTS for antagonists of the Thyroid Stimulation Hormone Receptor: Hit Validation in Primary Screen. Also: nearly all actives have a fitted effect of over 80% in size. As to conditions: TSHR-expressing cells, cAMP antagonist mode; series mostly up to 58 µM. The text has this: The thyroid-stimulating hormone receptor (TSHR) is a member of the 7 trans-membrane-spanning receptor (7TMR) family of cell surface receptors. TSHR-mediated hyperthyroidism is important in thyroid pathology. The development of small molecule antagonists of TSHR may lead to therapeutic approaches for TSHR-mediated hyperthyroidism caused by constitutively activating mutations or stimulating auto-antibodies associated with Graves' disease. Graves' disease is the leading cause of hyperthyroidism and is caused by autoantibodies that stimulate TSHR (TsAbs) causing thyroid growth and unregulated overproduction of thyroid hormones and existing treatments have liabilities (agranulocytosis). In addition, TSHRs are known to be expressed in multiple extrathyroidal tissues including bone, brain, kidney, testis, fat and cells of the immune system but the role of the TSHR in these tissues is not clear. Therefore, TSHR antagonists/inverse agonists could be used as probes of extrathyroidal TSHR function. Finally, TSHR inverse agonists, which are a subclass of antagonists that inhibit agonist-independent (or basal or constitutive) TSHR signaling, could be used to inhibit TSH-independent signaling in patients with recurrent or metastatic thyroid cancer who are receiving thyroid hormone to suppress TSH.
In collaboration between scientist from the NCGC and the NIDDK, a miniaturized HTRF high-throughput screen was developed. It's a cell based assay, where an anti cAMP antibody contains a fluorescent cryptate tag (excitation 337 nm; emission 620 nm) and the acceptor is cAMP-d2 (excitation 620 nm; emission 665 nm). When antibody and cAMP-d2 interact and are excited by a 337 nm light, a FRET occurs resulting in emission at 665 nm. The assay is competition between cAMP-d2 and cAMP (from the cell lysate). The homogeneous protocol allows for one step dispense after stimulation that is automation friendly. This is a hit validation assay using the primary screen format.
NIH Chemical Genomics Center [NCGC]
NIH Molecular Libraries Probe Centers Network [MLPCN]
Assay Provider: Marvin Gershengorn, NIDDK
1. 3ul of 200 TSHR freshly harvested cells/well are dispensed into a 1536 TC-treated white solid bottom plate.
2. Through pintool addition, 23nl of compounds and control in 100% DMSO are added to the plate.
3. Then 1ul of EC80 TSH (4nM final) is added to the plate.
4. Assay is incubated at 37 deg C for 2 hours.
5. 2ul of cAMP antibody diluted 1:20 in lysis buffer is added.
6. Immediately following, 2ul of d2 diluted 1:20 in HBSS is added seperately.
7. The assay is incubated for 30 minutes at ambient room temperature.
8. The result is obtained by using a ViewLux read-out with HTRF settings.
`Cc1ccccc1-n1sc2cc(F)ccc2c1=O`: the Potency was 19 µM (active).

With `Cc1cccc(C)c1OCCCn1ccnc1`, the Potency entry is “inactive”.

Consider `CCn1nc(C)c(NC(=O)/C=C/c2ccc(OC)c(COc3ccc(Br)cc3)c2)c1C`, for which the Potency entry was “inactive”.

For `CCC(=O)NC1=C(Cl)C(=O)C(NC(=O)CC)=C(Cl)C1=O`, the Potency is 30.1 µM (active).

In the case of `CC(C)Nc1ncnc2c1nnn2Cc1ccccc1`, the Potency result is “inactive”.

Consider `COc1cc(NS(=O)(=O)c2ccc(C)cc2C)cc(OC)c1OC`, for which the Potency was 37.9 µM (active).

`COc1ccc(CCNc2ncnc3c2[nH]c2cc(OC)c(OC)cc23)cc1OC`: the Potency entry is “inactive”.

On to `COc1ccc(CNC(=O)CCS(=O)(=O)c2cc3c(cc2Cl)NC(=O)CO3)cc1`, for which the Potency entry is “inactive”.

Take `O=C1/C(=C\c2cc([N+](=O)[O-])ccc2O)SC(=S)N1Cc1ccc(Cl)cc1`: the Potency was 2.69 µM (active).

In the case of `C=CS(=O)(=O)c1sc(Cl)c(N2CCOCC2)c1[N+](=O)[O-]`, the Potency was 26.9 µM (active).

As to `COc1cccc(NC(=O)Nc2nc(-c3ccc(OC)c(OC)c3)cs2)c1`, the Potency is 15.1 µM (active).

Turning to `CC1CC(C)CN(CCCNC(=O)CN2C(=O)COc3ccc(S(=O)(=O)N4CCOCC4)cc32)C1` (stereo not drawn), the Potency result is “inactive”.

Take `Cc1cc(C(=O)CCl)c(C)n1CCc1ccccc1`: the Potency is 30.1 µM (active).

Take `O=C(Nc1ccc(C(F)(F)F)cc1)c1csc(-c2ccncc2)n1`: the Potency is 60.1 µM (active).

Consider `COc1ccc(NC(=S)N(CCCN2CCOCC2)C(C)c2cc3cccc(OC)c3o2)cc1` (stereo not drawn), for which the Potency entry is “inactive”.

With `CCCc1ccc(-c2c(C)sc(NC(=O)c3ccnn3C)c2C#N)cc1`, the Potency was 23.9 µM (active).

Take `Cc1cc(NC(=O)c2ccccc2)c(Cl)cc1N`: the Potency entry was “inactive”.

Consider `CCc1nn(CC(=O)N2CCCCCC2)c(=O)c2cc3ccccc3n12`, for which the Potency entry was “inactive”.

As to `Cc1cc(C)n(C(=O)/C(C#N)=N/Nc2cc(Cl)cc(Cl)c2)n1`, the Potency was 4.78 µM (active).

`O=C(Nc1nnc(C2CC2)s1)c1ccc(Cl)c(S(=O)(=O)N2CCc3ccccc3C2)c1`: the Potency is 3.79 µM (active).

Regarding `Cc1ccc(-c2nc3ccc(C(=O)O)cc3nc2-c2ccc(C)cc2)cc1`, the Potency is 23.9 µM (active).

In the case of `O=C(c1ccco1)N1CCN(c2ncnc3c2nnn3Cc2ccccc2Cl)CC1`, the Potency is 30.1 µM (active).

For the compound `Cc1cc(C)cc(OC(C)C(=O)NCCCn2ccnc2)c1` (stereo not drawn), the Potency entry is “inactive”.

For `CCOC(=O)c1c(S(=O)(=O)NCC(=O)Nc2cccc(C)c2C)c(C)n(C)c1C`, the Potency result is “inactive”.

For `Fc1ccc2[nH]c3c(N4CCN(c5ccccc5)CC4)ncnc3c2c1`, the Potency was 30.1 µM (active).

As for `O=C(/C=C/c1ccc(Cl)cc1Cl)NCCSCc1ccccc1`, the Potency was 21.3 µM (active).

On to `COC(=O)CN1C(=O)COc2ccc(S(=O)(=O)N3CCCC3)cc21`, for which the Potency result is “inactive”.

In the case of `Cc1nn(-c2ccccc2)c(C)c1NC(=O)COc1ccc(Br)cc1Cl`, the Potency was 23.9 µM (active).

On to `COc1ccccc1N1CCN(C(=O)CCC(=O)N2CCN(c3ccc(F)cc3)CC2)CC1`, for which the Potency result was “inactive”.

Take `Cc1ccc(-c2ccc(/C=N/N=C3/NC(=O)C(CC(=O)O)S3)o2)c([N+](=O)[O-])c1` (stereo not drawn): the Potency result is “inactive”.

With `Cc1sc(N/N=C/c2cccnc2)nc1-c1ccccc1`, the Potency was 23.9 µM (active).

Turning to `CC(=O)N1c2ccc(S(=O)(=O)N3CCC(C(=O)NC(C)c4ccccc4)CC3)cc2CC1C` (stereo not drawn), the Potency entry was “inactive”.

With `CN(Cc1ccccc1)S(=O)(=O)c1ccc(OCC(=O)NCc2ccccn2)cc1`, the Potency result was “inactive”.

For `Cc1ccc(S(=O)(=O)Nc2ccc(N=Nc3ccc(O)cc3)cc2)cc1`, the Potency was 30.1 µM (active).

For the compound `CC1CCc2c(sc(NC(=O)c3ccco3)c2C(=O)O)C1` (stereo not drawn), the Potency result was “inactive”.

For `COc1ccc(-n2nnnc2SCC(=O)NC2CCCC2)cc1OC`, the Potency result is “inactive”.

As to `COc1ccc(CNC(=O)CCS(=O)(=O)c2ccc3c(c2)CCN3C(C)=O)cc1`, the Potency entry was “inactive”.

As for `Cc1c(N=Nc2c(-c3ccc([N+](=O)[O-])cc3)[nH]n(C(N)=S)c2=O)cccc1[N+](=O)[O-]`, the Potency was 3.79 µM (active).

In the case of `Cn1c(N=Nc2ccc(N3CCOCC3)cc2)[n+](C)c2ccccc21`, the Potency is 12 µM (active).

In the case of `CCC1CCCCN1S(=O)(=O)c1ccc(NC(=O)c2nc(S(C)(=O)=O)ncc2Cl)cc1` (stereo not drawn), the Potency is 9.53 µM (active).

`N#Cc1nc(Cc2cccc3ccccc23)oc1NCc1ccc2c(c1)OCO2`: the Potency result is “inactive”.

With `Cc1sc2ncnc(N3CCN(CCOc4ccc(Cl)cc4)CC3)c2c1C`, the Potency is 19 µM (active).

As to `CCS(=O)(=O)c1ccc(C(=O)Nc2ccccc2)c(Cl)c1Cl`, the Potency result is “inactive”.

Take `CCOC(=O)c1c(NC(=O)/C=C/C(=O)O)sc(C)c1-c1ccc(Cl)cc1`: the Potency is 21.3 µM (active).

On to `N#C/C(=C\c1ccc(O)c([N+](=O)[O-])c1)c1nc2ccccc2s1`, for which the Potency is 6.75 µM (active).

For `CCCn1c(=O)c2[nH]c(C3CCCC3)nc2n(CCC)c1=O`, the Potency result is “inactive”.

Turning to `Cc1ccc(C2(c3ccc(C)cc3)CC2C(=O)Nc2ccc([N+](=O)[O-])cc2O)cc1` (stereo not drawn), the Potency is 19 µM (active).

On to `CCOC(=O)Cn1c(=NC(=O)CSC(C)=O)sc2ccccc21`, for which the Potency result was “inactive”.
